Measured values from PubChem BioAssay (NCATS).
Inconclusive results are not listed. Entries that show only a call come without a potency. The source made the active and inactive calls. Calls come from the whole dose curve; as a rule, active = well fitted inhibition curve with a large enough effect; inconclusive = small, poorly fitted or top-dose-only effect; inactive = flat fitted curve, though single readings scatter.

target: Calcium and integrin-binding protein 1 (Homo sapiens) (UniProt Q99828); assay: Primary qHTS for Identification of Calcium Integrin Binding Protein 1 (CIB1) Competitor (AID 1508620); conditions: CIB1-GST / FITC-alphaIIb peptide fluorescence polarization; series mostly up to 114 µM
Sequence (Q99828 whole entry, looked up): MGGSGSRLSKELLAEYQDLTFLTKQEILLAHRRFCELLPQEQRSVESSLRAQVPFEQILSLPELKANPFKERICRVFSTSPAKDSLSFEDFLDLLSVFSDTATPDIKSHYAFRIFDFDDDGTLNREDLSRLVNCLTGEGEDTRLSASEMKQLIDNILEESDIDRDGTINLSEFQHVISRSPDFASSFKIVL
Method in brief: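 Fluorescence polarization competition: GST-tagged CIB1 (1 uM final) preincubated with compound 15 min at room temperature, then FITC-labelled alphaIIb peptide (100 nM final) added. After 15 min at room temperature, polarization read at Ex 480/Em 540.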
Potency is the fitted concentration of half-maximal effect.

SMILES	Potency
Cc1cc(C)c(/C=C2\C(=O)Nc3ccccc32)[nH]1	inactive
CSc1ccc(C(=O)c2[nH]c(=O)[nH]c2C)cc1	inactive
Cc1ccc(Cl)c(Nc2ccccc2C(=O)O)c1Cl	inactive
CCCC(C(=O)OCCN(CC)CC)(c1ccccc1)c1ccccc1	inactive
COC(=O)[C@H]1[C@H]2C[C@@H]3c4[nH]c5cc(OC)ccc5c4CCN3C[C@H]2C[C@@H](OC(=O)c2cc(OC)c(OC)c(OC)c2)[C@@H]1OC	inactive
CCOC(=O)C1=C(C)NC(C)=C(C(=O)OC)C1c1cccc(Cl)c1Cl (stereo not given)	inactive
COc1cc2c(cc1OC)-c1cc(=Nc3c(C)cc(C)cc3C)n(C)c(=O)n1CC2	inactive
CCOC(=O)C1=C(C)NC(C)=C(C(=O)OC)C1c1cccc([N+](=O)[O-])c1 (stereo not given)	inactive
CN1C[C@H](C(=O)N[C@]2(C)O[C@@]3(O)[C@@H]4CCCN4C(=O)[C@H](Cc4ccccc4)N3C2=O)C[C@@H]2c3cccc4[nH]cc(c34)C[C@H]21	inactive
CCNC(=O)N1CCN(CCCC(c2ccc(F)cc2)c2ccc(F)cc2)CC1	inactive
Cc1nc2sccn2c(=O)c1CCN1CCC(=C(c2ccc(F)cc2)c2ccc(F)cc2)CC1	inactive
COCCCC/C(=N\OCCN)c1ccc(C(F)(F)F)cc1	inactive
COCCOC(=O)C1=C(C)NC(C)=C(C(=O)OC(C)C)C1c1cccc([N+](=O)[O-])c1 (stereo not given)	inactive
C[n+]1cc2c3c(ccc2c2ccc4cc5c(cc4c21)OCO5)OCO3	14.1 µM (active)
C[C@]12CC[C@@H]3c4ccc(O)cc4C[C@@H](CCCCCCCCCS(=O)CCCC(F)(F)C(F)(F)F)[C@H]3[C@@H]1CC[C@@H]2O (stereo not given in full)	inactive
COC(=O)C1=C(C)NC(C)=C(C(=O)OCCN(C)Cc2ccccc2)C1c1cccc([N+](=O)[O-])c1 (stereo not given)	inactive
CCCCCN(CCCCC)C(=O)C(CCC(=O)O)NC(=O)c1ccc(Cl)c(Cl)c1 (stereo not given)	inactive
CCCCOCCOCCOCc1cc2c(cc1CCC)OCO2	inactive
CC(C)COCC(CN(Cc1ccccc1)c1ccccc1)N1CCCC1 (stereo not given)	inactive
CNCCC(Oc1ccccc1OC)c1ccccc1 (stereo not given)	inactive
NC(=Nc1ccccc1)Nc1ccccc1	inactive
CCN1CCc2nc(N)oc2CC1	inactive
CCCN1C[C@H](CSC)C[C@@H]2c3cccc4[nH]cc(c34)C[C@H]21	inactive
CNCCCN1c2ccccc2CCc2ccccc21	inactive
CCCOc1ccccc1-c1nc2n[nH]nc2c(=O)[nH]1	inactive
